MEKK2 WT-MEK5 = modulators of MEK5 binding to wildtype MEKK2, primary screen, biochemical, multiplex bead flow cytometry, Alexa488-MEK5. binding response (% of control), % at 10 µM. Mitogen-activated protein kinase kinase kinase 2 (Homo sapiens), Q9Y2U5. AID 1531, 2009. Alexa488-MEK5 binding to MEKK2 WT; actives lie on both sides. actives 1.1% (n = 290,000); in the data active = binding response below about 67% or above about 130%
MEKK3 PB1 HTS = modulators of MEKK3-MEK5 PB1 binding, primary screen, biochemical, wildtype MEKK3, multiplex bead flow cytometry, Alexa488-MEK5; AID 1529, 2009; actives 1.4% (n = 290,000); bead-based flow cytometry, Alexa488-MEK5 binding to MEKK3; actives lie on both sides; 0 = blocked by unlabeled MEK5, 100 = vehicle; Mitogen-activated protein kinase kinase kinase 3 (Homo sapiens), Q99759; binding response (% of control), % at 10 µM;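 active = binding response more than 3 SD above or below the average of its plate-row segment, actives on both sides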;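 also: Alexa488 bead fluorescence after subtracting the streptavidin-only scavenger bead signal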
GRK2 aptamer HTS = compounds blocking aptamer binding on GRK2 – biochemical, human GRK2, bead flow cytometry, HTS, primary screen | Beta-adrenergic receptor kinase 1 (Homo sapiens), P25098 | FAM-aptamer displacement from GRK2 | inhibition of aptamer binding, % at 10 µM | actives 0.59% (n = 330,000);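 active = inhibition of aptamer binding above 40%, roughly 3 SD of noise, on plates passing a quality check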;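 also: median bead fluorescence of bound FAM aptamer so fluorescent compounds give negative values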
Target sequence (P25098 whole entry, looked up): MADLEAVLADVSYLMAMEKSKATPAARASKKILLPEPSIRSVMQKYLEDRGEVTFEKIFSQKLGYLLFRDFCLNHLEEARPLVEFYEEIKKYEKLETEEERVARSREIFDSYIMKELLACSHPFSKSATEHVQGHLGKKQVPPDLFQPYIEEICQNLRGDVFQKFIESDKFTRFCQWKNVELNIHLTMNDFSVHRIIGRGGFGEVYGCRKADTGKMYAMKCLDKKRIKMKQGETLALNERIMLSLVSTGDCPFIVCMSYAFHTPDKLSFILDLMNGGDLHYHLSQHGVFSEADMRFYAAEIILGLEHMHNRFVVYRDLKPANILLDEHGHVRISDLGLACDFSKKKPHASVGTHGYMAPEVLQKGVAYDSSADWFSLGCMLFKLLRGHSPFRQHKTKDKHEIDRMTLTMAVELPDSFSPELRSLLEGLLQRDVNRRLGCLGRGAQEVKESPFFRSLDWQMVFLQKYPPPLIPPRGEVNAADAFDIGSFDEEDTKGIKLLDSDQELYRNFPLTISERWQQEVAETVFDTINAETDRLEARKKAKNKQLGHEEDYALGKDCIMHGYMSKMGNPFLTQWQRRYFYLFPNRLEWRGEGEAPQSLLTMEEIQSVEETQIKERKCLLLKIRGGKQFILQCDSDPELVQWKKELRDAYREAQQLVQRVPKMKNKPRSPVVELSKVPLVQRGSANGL
MEKK2 mut-MEK5 = MEK5 binding signal on mutant MEKK2 PB1, primary screen, biochemical, multiplex bead flow cytometry, Alexa488-MEK5 | Alexa488-MEK5 binding to MEKK2 mutant | percent response, % at 10 µM | actives 0.35% (n = 290,000) | AID 1530, 2009; in the data active = percent response above about 24%, passing the limit was not always enough
MEKK2wt confirm = modulators of MEK5 binding to wildtype MEKK2, confirmation, biochemical, single concentration, multiplex bead flow cytometry | shares compounds with MEKK3 PB1 HTS | Alexa488-MEK5 binding to MEKK2 WT; actives lie on both sides | binding response (% of control), % at 10 µM | actives 2.4% (n = 5,900) | AID 1892, 2009; in the data active = binding response below about 16% or above about 210%; inactive = in between
MEKK2mut-MEK5 = mutant MEKK2 PB1-MEK5 binding signal retest – biochemical, single concentration, multiplex bead flow cytometry, confirmation | shares compounds with MEKK3 PB1 HTS | Alexa488-MEK5 binding to MEKK2 mutant | percent response, % at 10 µM | actives 2% (n = 5,900) | AID 1893, 2009; in the data active = percent response mostly above about 71%, no sharp cut-off; inactive = mostly below about 38%;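 also: higher means compound restores mutant binding toward wildtype level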
MEKK3 confirm = MEKK3 wild-type PB1 binding to MEK5, inhibitors, confirmation, biochemical, bead multiplex flow cytometry, single concentration, wildtype; AID 1894, 2009; Alexa488-MEK5 binding to MEKK3; stronger effect = lower value; shares compounds with MEKK3 PB1 HTS; binding response (% of control), % at 10 µM; actives 1.8% (n = 5,900);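 active = binding response below 72% of control, or above a set upper limit, though filed actives all read lower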;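 also: 100% = DMSO only wells and 0% = binding blocked by excess unlabeled MEK5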
Numbers without * were called inactive; . = no result given; [ ] = remark or other dose. Hits are enriched below; roughly 2.5% of the tested compounds scored in any of these assays.

SMILES	MEKK2 WT-MEK5	MEKK3 PB1 HTS	GRK2 aptamer HTS	MEKK2 mut-MEK5	MEKK2wt confirm	MEKK2mut-MEK5	MEKK3 confirm
CCOC(=O)c1cc(-c2ccccc2)n(CCC(=O)N2CCN(c3ccccc3OC)CC2)c1C	93	95	0	-2	.	.	.
CC(=O)c1ccc(N2CCN(C(=O)/C=C/c3cccs3)CC2)cc1	101	110	2	-1	.	.	.
CC(=O)c1ccc(OCCNS(=O)(=O)c2ccc(-n3cnnn3)cc2)cc1	100	102	4	2	.	.	.
O=C(CSc1nc2cc(Cl)ccc2s1)NCC1CCCO1 (stereo not drawn)	.	.	0	.	.	.	.
CCCn1ncc(CN2CCC(C(=O)Nc3cccc(-c4cccc(F)c4)c3)CC2)c1C	144*	104	0	13	128	22	107
CCCCOc1ccc(-c2ncc(N)cn2)cc1	98	94	1	-18	.	.	.
CN(C)CCCNc1cc(-c2ccccc2)nc2cc(-c3cccc(F)c3)nn12	192*	108	0	40*	179	35	105
O=C(Nc1ccccc1N1CCOCC1)c1cccnc1	112	128*	1	2	106	0	104
CN1CCN(Cc2ccc(Sc3ccc(Cl)cc3)c([N+](=O)[O-])c2)CC1	157*	107	0	27	122	8	102
O=C(CSc1nc(O)c(Cc2ccccc2)c(=O)[nH]1)N1CCOCC1	118	131*	0	31	98	2	99
O=C(CSc1n[nH]c(=O)n1Cc1ccco1)c1ccc(F)cc1	133	131*	3	28	108	6	104
CCCCn1c(-c2ccc(C(C)(C)C)cc2)nc2cc3[nH]c(=O)c(C(C)C)nc3cc21	69*[inhibitor]	93	4	-11	83	-6	96
CN(C)CCCN(C(=O)c1cccs1)c1nc(-c2ccccc2)cs1	147*	101	0	5	138	19	109
COCCCNC(=O)c1ccc(Cn2c(=O)c3ccccc3n(CC(=O)NCc3ccco3)c2=O)cc1	94	96	1	-4	.	.	.
CC(C)(C)c1cc(NCCCn2ccnc2)n2ncc(-c3ccc(Cl)cc3)c2n1	157*	98	2	37*	158	37	113
Cc1ccccc1C(=O)OCc1nnc(-c2ccc(Cl)cc2)o1	121	146*	2	6	93	-5	98
COC(=O)c1cc(=O)nc2sc3cc(OC)ccc3n12	106	122*	0	6	107	6	106
CCc1ccc(C(=O)NC(CCSC)C(=O)OC)cc1 (stereo not drawn)	3.0*[inhibitor]	3.0*[inhibitor]	2	4	93	-5	100
Cc1cc(C)nc(-n2ncc3c2CC(c2ccccc2C)CC3=O)n1 (stereo not drawn)	103	137*	0	0	103	0	102
CCC(=O)Nc1cccc(C2=NN(c3ccccc3)C(c3ccc(OC)cc3)C2)c1 (stereo not drawn)	109	108	0	8	.	.	.
CCCCn1c(SCC(=O)N2CCOCC2)nnc1-c1ccoc1C	107	128*	1	2	104	10	105
O=S1(=O)c2ccc(Br)cc2N2CCC[C@H]2CN1Cc1ccccc1	.	.	0	.	.	.	.
CCN(CC(=O)Nc1ccccc1C(F)(F)F)C(=O)CCc1c(C)[nH]c(=O)c(C#N)c1C	96	98	0	-3	.	.	.
O=C(Nc1ccc(O)c(-c2nc3ccccc3s2)c1)c1cccs1	113	105	2	0	.	.	.
COc1ccc(CCNC(=O)C2c3ccccc3C(=O)N2CCC(C)C)cc1OC (stereo not drawn)	106	100	0	-1	.	.	.
SMILES	MEKK2 WT-MEK5	MEKK3 PB1 HTS	GRK2 aptamer HTS	MEKK2 mut-MEK5	MEKK2wt confirm	MEKK2mut-MEK5	MEKK3 confirm
O=C(COC(=O)CCc1c[nH]c2ccccc12)NCc1ccc(Cl)cc1	2.0*[inhibitor]	2.0*[inhibitor]	0	-1	101	-3	102
Cc1cc(C)c(C#N)c(Cl)n1	107	149*	0	0	105	1	103
CNC(=O)OC(C)CNS(=O)(=O)c1ccc(C)cc1 (stereo not drawn)	2.0*[inhibitor]	2.0*[inhibitor]	1	-21	104	18	104
CC(=NC(C)C)C1=C(O)C(C)OC1=O (stereo not drawn)	99	98	0	-2	.	.	.
CCC(=O)c1ccc(OCC(O)CN2CCOCC2)cc1 (stereo not drawn)	2.0*[inhibitor]	2.0*[inhibitor]	4	-31	99	-2	101
CCNCc1cc(Cl)c(OCc2ccccc2)c(OCC)c1	112	111	0	1	.	.	.
COC(=O)c1cc2c(C)c(C)c3ccccn3c-2c1C(=O)OC	100	100	4	1	.	.	.
CC(C)(C)c1nnc(N/N=C/c2cc(Br)ccc2O)n(N)c1=O	105	142*	5	0	122	14	106
COCCNC(=O)c1cc2c(=O)n(C)c3ccccc3c2n1C	101	101	0	2	.	.	.
COc1cc2c3nnc(-c4ccccc4)c-3cn(Cc3ccccc3F)c2cc1OC	153*	96	0	26	132	13	99
O=C1c2ccccc2-c2onc3ccc(NCc4ccco4)c1c23	53*[inhibitor]	52*[inhibitor]	0	-18	63	-22	59*
Cc1ccc(N(CN2C(=O)NC(C)(C)C2=O)CN2C(=O)NC(C)(C)C2=O)cc1	2.0*[inhibitor]	2.0*[inhibitor]	1	-16	101	-4	99
CCOCCCNCc1ccc(OCCC(C)C)c(OC)c1	103	107	0	6	.	.	.
COc1ccc(C(=O)NCCC2=CCCCC2)cc1	107	131*	1	1	100	-9	97
Cc1cc2nc(SCCOC(=O)Nc3ccccc3)nc(C)c2cc1C	107	106	2	3	.	.	.
COC(=O)C1CCN(C(=O)Nc2ccccc2)CC1	106	103	4	18	.	.	.
CCC1(C)Cc2c(C#N)c(N)sc(=S)c2CO1 (stereo not drawn)	60*[inhibitor]	95	6	-5	82	-10	98
Cc1c(Cl)ccc2sc(NC(=O)CN3C(=O)c4ccccc4C3=O)nc12	76	64*[inhibitor]	0	-9	98	6	98

Screening results: PubChem BioAssay, NMMLSC
